Several values for one entry are separate records, joined by “and”; a condition that tells them apart may be missing. Equal entries are not always repeated. Compounds without any hit were thinned out: in the full panel of roughly 83,000, 20% have a hit.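 Note: values are percent growth. 100 is the growth of untreated cells, values between 100 and 0 indicate rising inhibition; between -100 and 0 indicates cell death.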 Activity calls are given as the source filed them. The calls were made as follows: active = growth percent below 10; inactive = the rest.
system: EKVX NSCLC; experiment: NCI-60 one-dose screen, 48 h (100 = growth as untreated, 0 = no growth, -100 = all killed); conditions: 10 µM unless noted

Row | SMILES | growth
1 | CC1=C(/C=C/C(C)=C/C=C/C(C)=C/C=N/NC(=S)NC(=S)N/N=C/C=C(C)/C=C/C=C(C)/C=C/C2=C(C)CCCC2(C)C)C(C)(C)CCC1 | 36% (inactive) and 25.5% (inactive)
2 | CCCCOc1cc(C(=O)NCCN(CC)CC)c2ccccc2n1 | 74.9% (inactive)
3 | COc1cc2c(c(OC)c1OC)-c1ccc(OC)c(=O)cc1[C@@H](NC(C)=O)CC2 | 42.2% (inactive) and 34.6% (inactive) and 35.8% (inactive)
4 | CN1CCN(c2ccc3nc(-c4c(N)c5c(F)cccc5[nH]c4=O)[nH]c3c2)CC1 | -82.3% (active) and 54.7% (inactive)

system: SN12C renal; experiment: as above; conditions: 10 µM unless noted

Row | SMILES | growth
5 | O=[N+]([O-])c1ccccc1/C=N\Nc1ccccc1 | 84.9% (inactive) and 87.6% (inactive)
6 | CCN(CC)CCNc1cc(-c2cccc(OC(F)(F)F)c2)nc2ccc(N3CCCC3)cc12 | 3.62% (active) and 3.14% (active) and 38.1% (inactive)
7 | CC(=O)Nc1cc(S(=O)(=O)O)cc2cc(S(=O)(=O)O)c(N=Nc3ccccc3)c(O)c12 | 106% (inactive) and 98.4% (inactive)
8 | CC(C)CNC(=O)c1ccccc1C(=O)NC1(C(=O)NCC(C)C)CCCC1 | 99.8% (inactive) and 107% (inactive)
9 | COc1cc2nc(N3CCN(C(=O)C4COc5ccccc5O4)CC3)nc(N)c2cc1OC (stereo not drawn) | 88.1% (inactive) and 83% (inactive) and 99.7% (inactive)
10 | O=C(Cc1cccc2ccccc12)N/N=C/c1ccc2c(c1)CCC2 | 84% (inactive)
11 | CC1=C(/C=C/C(C)=C/C=C/C(C)=C/C(=O)O)C(C)(C)CCC1 | 81% (inactive) and 85.3% (inactive) and 73.8% (inactive)
12 | O=C(Nc1ccc(Br)cc1)c1cc(Br)ccc1O | 6.5% (active) and -10.3% (active)
13 | Cc1cc(-c2ccc(NS(=O)(=O)c3ccccc3)c(C)c2)ccc1NS(=O)(=O)c1ccccc1 | 94.7% (inactive) and 98.4% (inactive)
14 | O=C(CCl)c1ccc2c(c1)Nc1ccccc1S2 | 104% (inactive) and 93.8% (inactive)
15 | CC1CCCc2sc3nc(NNC(=O)c4cnccn4)n(-c4ccccc4)c(=O)c3c21 (stereo not drawn) | 20% (inactive) and 16.7% (inactive)
16 | Cc1cc(O)c(C(C)C)cc1N | 114% (inactive)
17 | COc1ccc2cc3[n+](cc2c1OC)CCc1cc2c(cc1-3)OCO2 | 30.2% (inactive) and 49.2% (inactive)
18 | COc1c(/C(C)=N/N=c2sc(C(C)=O)nn2-c2ccc(Cl)cc2)c(Oc2ccccc2)c(OC)c2occc12 | 104% (inactive) and 98.8% (inactive)
19 | OC(COc1cccc2ccccc12)CN1CCN(c2ccc(Cl)cc2)CC1 (stereo not drawn) | 98.5% (inactive) and 97.8% (inactive)
20 | CNc1ccc2nc3ccc(=[N+](C)C)cc-3sc2c1 | -22% (active) and -62.5% (active)
21 | CC1=NN(c2ccccc2)C(=O)C1C(=O)c1ccccc1 (stereo not drawn) | 108% (inactive)
22 | OCCN1CCN(CCO)CC1 | 98.1% (inactive) and 89.2% (inactive) and 112% (inactive)
23 | CC1=CCC2CC1C2(C)C (stereo not drawn) | 103% (inactive) and 94.4% (inactive)
24 | COc1cc(/C=N/Nc2nc3c([nH]2)c(=O)n(C)c(=O)n3C)ccc1O | 97.4% (inactive) and 98.2% (inactive)

Row | SMILES | growth
25 | S=C(S)N1CCCC1 | 96.4% (inactive) and 109% (inactive)
26 | CC(=O)Oc1cc(C(=O)O)cc(OC(C)=O)c1OC(C)=O | 93.9% (inactive) and 99.7% (inactive)
27 | CCN(CC)C(=O)c1cccnc1 | 106% (inactive)
28 | O=C(Nc1cccc(Cl)c1)c1cc2ccccc2cc1O | 4.02% (active) and 7.65% (active)
29 | Cn1c(SSc2ccc(-c3cccnc3)n2C)ccc1-c1cccnc1 | 100% (inactive) and 114% (inactive)
30 | CN1CCN(CCC=C2c3ccccc3Sc3ccc(S(=O)(=O)N(C)C)cc32)CC1 | 56.9% (inactive) and 76.4% (inactive)
31 | Oc1c(Cl)cc(Cl)cc1Sc1cc(Cl)cc(Cl)c1O | 26.8% (inactive) and -26.6% (active) and 72.8% (inactive)
32 | Cn1c(=O)n(-c2ccc(C(C)(C)C#N)cc2)c2c3cc(-c4cnc5ccccc5c4)ccc3ncc21 | 15.6% (inactive) and 17.1% (inactive)
33 | O=C(N/N=C/c1ccccc1)N/N=C/c1ccccc1 | 103% (inactive) and 114% (inactive)
34 | COc1ccc(-c2cn[nH]c2-c2cc(OC)c(OC)c(OC)c2)cc1N | 36.3% (inactive) and 28.5% (inactive)
35 | C1CCCCNCCC1 | 108% (inactive)
36 | COc1ccccc1C(C)=O | 118% (inactive) and 108% (inactive)
37 | NS(=O)(=O)c1cc2c(cc1Cl)NC(C(Cl)Cl)NS2(=O)=O (stereo not drawn) | 93.2% (inactive) and 103% (inactive)
38 | O=C(Oc1cccc(OC(=O)c2ccccc2)c1)c1ccccc1 | 97.8% (inactive) and 99.4% (inactive)
39 | CC1(c2ccc3ccccc3c2)CCC(=O)O1 (stereo not drawn) | 102% (inactive)
40 | CC1=C(/C=C/C(C)=C/C=C/C(C)=C/C=N/NC(=S)NC(=S)N/N=C/C=C(C)/C=C/C=C(C)/C=C/C2=C(C)CCCC2(C)C)C(C)(C)CCC1 | -29% (active) and -55.2% (active)
41 | CCCCOc1cc(C(=O)NCCN(CC)CC)c2ccccc2n1 | 86.7% (inactive) and 93.5% (inactive)
42 | COc1cc2c(c(OC)c1OC)-c1ccc(OC)c(=O)cc1[C@@H](NC(C)=O)CC2 | 35.3% (inactive) and 25.5% (inactive) and 46.8% (inactive)
43 | CN1CCN(c2ccc3nc(-c4c(N)c5c(F)cccc5[nH]c4=O)[nH]c3c2)CC1 | 26.3% (inactive) and 27.6% (inactive)

Reference: PubChem BioAssay (NCI)
